The panel holds about 83,000 compounds, 20% with a hit somewhere; the sample as a whole holds those more often.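 The test compound was applied at a single concentration to cells in 96-well plates for 48 hours, and percent growth was recorded.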 A number with no mark means an inactive call. Activity calls are given as the source filed them. Rule for the calls: active = growth percent below 10; inactive = the rest.
Columns and labels:
Experiment in all cases: NCI-60 one-dose screen, 48 h (100 = growth as untreated, 0 = no growth, -100 = all killed)
[1] = system: SR leukemia; conditions: 10 µM unless noted
[2] = system: RPMI-8226 leukemia; conditions: 10 µM unless noted
[3] = system: OVCAR-8 ovarian; conditions: 10 µM unless noted
[4] = system: OVCAR-5 ovarian; conditions: 10 µM unless noted
[5] = system: OVCAR-4 ovarian; conditions: 10 µM unless noted
[6] = system: SK-OV-3 ovarian; conditions: 10 µM unless noted
[7] = system: IGROV1 ovarian; conditions: 10 µM unless noted
[8] = system: OVCAR-3 ovarian; conditions: 10 µM unless noted
[9] = system: HS 578T breast; conditions: 10 µM
[10] = system: NCI/ADR-RES ovarian; conditions: 10 µM unless noted
[11] = system: T-47D breast; conditions: 10 µM unless noted
[12] = system: BT-549 breast; conditions: 10 µM unless noted
[13] = system: MDA-MB-435 melanoma; conditions: 10 µM unless noted
[14] = system: SW-620 colon; conditions: 10 µM unless noted
[15] = system: MCF7 breast; conditions: 10 µM unless noted
[16] = system: HCT-116 colon; conditions: 10 µM unless noted
[17] = system: HCC-2998 colon; conditions: 10 µM
[18] = system: KM12 colon; conditions: 10 µM unless noted

SMILES | growth [1] | growth [2] | growth [3] | growth [4] | growth [5] | growth [6] | growth [7] | growth [8] | growth [9] | growth [10] | growth [11] | growth [12] | growth [13] | growth [14] | growth [15] | growth [16] | growth [17] | growth [18]
Cc1ccc2oc(=O)cc(-c3cc(-c4cc5ccccc5oc4=O)nc(N)c3C#N)c2c1 | 74.3% | 72.9% | 61.1% | 101% | 8.25% (active) | 78.8% | 81.6% | 77.1% | 70.7% | 80.4% | 59.7% | 57.2% | 65.7% | 83.5% | 78.1% | 51.4% | 93% | 65.7%
COc1ccc(-c2nocc2-c2cc(OC)c(OC)c(OC)c2)cc1 | 23.6% | 30.7% | 28.4% | 51% | 45.7% | 22.5% | 46.6% | -10.9% (active) | 27.4% | -19.5% (active) | 39.6% | 48.5% | -54.4% (active) | 21.4% | 24.3% | 6.36% (active) | 13.4% | 12.4%
N#CC1(C#N)C(c2cccs2)NC(c2cccs2)C1(C#N)C#N (configuration not stated) | 110% | 107% | 101% | 109% | 92.7% | 99.1% | 101% | 98.1% | 104% | 97.6% | 91% | 101% | 107% | 108% | 90.3% | 97.6% | 100% | 100%
C=C1C(=O)O[C@H]2[C@H]1CC/C(Cn1cc(-c3cc(C)c(C)cc3C)nn1)=C\CC[C@@]1(C)O[C@@H]21 | -5.15% (active) | -24.6% (active) | -55.9% (active) | -45.6% (active) | -94.3% (active) | 76.2% | -63.9% (active) | -95.2% (active) | 11.6% | 5.12% (active) | -46.8% (active) | -66.1% (active) | -56.3% (active) | -79.2% (active) | -62.3% (active) | -87.4% (active) | -91.7% (active) | 14.1%
CC(=O)Oc1ccccc1C(=O)N=C1[Se]CCN1C(=O)c1ccccc1OC(C)=O | 24% | 12.1% | -12.1% (active) | -12.4% (active) | -2.68% (active) | -30.6% (active) | -15.1% (active) | -74.2% (active) | -14.9% (active) | -6.15% (active) | -15.2% (active) | -94.3% (active) | -57.2% (active) | -26.7% (active) | 5.48% (active) | -44% (active) | -4.02% (active) | -12.6% (active)
O=c1[nH]c(N2CCOCC2)nc2scc(-c3ccccc3)c12 | 102% | 97.7% | 96.2% | 104% | 101% | 88% | 101% | 110% | 102% | 98.1% | 80.7% | 92.4% | 91.7% | 110% | 92.2% | 98.3% | 106% | 97.6%
CC(CCCC(=O)O)c1ccoc1 (configuration not stated) | 102% | 104% | 109% | 105% | 99.7% | 95.1% | 102% | 105% | 112% | 104% | 89.6% | 108% | 107% | 110% | 94.1% | 101% | 96.7% | 98.7%
Nc1c(C(=O)c2ccccc2)sc2nc(-c3cccs3)cc(-c3cccs3)c12 | 24.4% | 57.7% | 54.8% | 84.5% | 62.6% | 46% | 66.3% | 11.9% | 53.4% | 24.4% | 36% | 50.9% | -14.4% (active) | 28.8% | 45.9% | 16.8% | 72.1% | 29.1%
COC(=O)[C@H](C)NC(=O)[C@@H](OC)[C@@H]1Cc2cc3cc(OC4CC(OC5CC(O)C(O)C(C)O5)C(O)C(C)O4)c(C)c(O)c3c(O)c2C(=O)[C@H]1OC1CC(OC2CC(OC3CC(C)(O)C(O)C(C)O3)C(O)C(C)O2)C(O)C(C)O1 (some centres not stated) | 7.81% (active) | -5.91% (active) | 9.19% (active) | 13.5% | 0.165% (active) | 22.6% | 22.8% | 5.02% (active) | -7.37% (active) | 75.4% | 2.98% (active) | -32.5% (active) | -39.3% (active) | 10.2% | 8.55% (active) | 4.37% (active) | -44% (active) | 5.08% (active)

Source: PubChem BioAssay (NCI)
